These results are taken from PubChem BioAssay (NCI).

Assay [1] in a line: NCI Yeast Anticancer Drug Screen. Data for the rad50 strain (AID 155).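 Further: 0% = growth of vehicle-only cultures of the same strain.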 The settings on record: S. cerevisiae rad50 strain growth inhibition; at 50.0 µM; active compounds read high. An outline of the steps:
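Yeast carrying a defined DNA repair defect were exposed to test compounds, and growth was compared with vehicle-treated controls to give percent inhibition.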

The nature of assay [2]: NCI Yeast Anticancer Drug Screen. Data for the mec2-1 strain (AID 157). The settings on record: S. cerevisiae mec2-1 strain, at 50.0 µM, active compounds read high. A digest of the protocol:
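Compounds were applied to mec2-1 yeast cells. Their growth was then compared with that of vehicle-treated cultures to give growth inhibition.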

Assay [3] is described as follows: NCI Yeast Anticancer Drug Screen. Data for the sgs1 mgt1 strain (AID 161).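 Further: 0% = growth of cultures given vehicle only.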 The note with it: S. cerevisiae sgs1 mgt1 strain, at 50.0 µM, active compounds read high. An outline of the steps:
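Compounds are added to genetically altered yeast, and growth is compared with cultures given vehicle alone to give percent inhibition.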

The nature of assay [4]: NCI Yeast Anticancer Drug Screen. Data for the cln2 rad14 strain (AID 165).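 Further: 0% = growth equal to vehicle treated cultures.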 The settings on record: S. cerevisiae cln2 rad14 strain, at 50.0 µM, active compounds read high. An outline of the steps: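 Strain: cln2 rad14 yeast, altered in cell cycle control and DNA damage repair. Read-out: growth inhibition vs vehicle.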
Assay [5] can be described thus: NCI Yeast Anticancer Drug Screen. Data for the bub3 strain (AID 167). The note with it: S. cerevisiae bub3 mutant strain, at 50.0 µM, active compounds read high. A digest of the protocol:
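Compounds were applied to a genetically altered yeast strain carrying a cell-cycle control defect. Growth inhibition was scored against vehicle-treated controls.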

Assay [6] can be described thus: NCI Yeast Anticancer Drug Screen. Data for the mlh1 rad18 strain (AID 175). The settings on record: S. cerevisiae mlh1 rad18 strain growth inhibition; at 50.0 µM; active compounds read high. An outline of the steps: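 A repair-deficient yeast strain is exposed to test compound, and growth is scored relative to vehicle-treated controls.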

The panel holds about 79,000 compounds, 15% with a hit somewhere; the sample as a whole holds those more often. Unmarked numbers belong to inactive results. Activity calls are given as the source filed them. No stated cut-off is given here; in the data, active means growth inhibition above about 70%; inactive means the rest.

For the compound `Nc1n[n+]([O-])c2cc([N+](=O)[O-])ccc2[n+]1[O-]`, the growth inhibition in assay [1] was 85.1% (active); in assay [2], 87.9% (active); in assay [3], 84.7% (active); in assay [4] it was 79.7% (active); in assay [5], 75.9% (active); in assay [6], 68%.

Take `Cc1c(C)c2cc(Br)ccc2[nH]c1=O`: the growth inhibition in assay [1] was 18.9%; in assay [2] it was -6.2%; in assay [3], -10.2%; in assay [4], 6.45%; in assay [5], 6.7%; in assay [6], 2.45%.

Consider `COC1(OC)N=C(N)C2(C#N)C(C)=C3NCN(C)N=C3C12C#N` (centres undefined), for which the growth inhibition in assay [1] was 8.15%; in assay [2], 3.2%; in assay [3], -44%; in assay [4], -6.7%; in assay [5], -33.8%; in assay [6] it was -51%.

In the case of `CN(C)CCOC(=O)c1cccc(CCl)c1`, the growth inhibition in assay [1] is 15.9%; in assay [2], 6.3%; in assay [3], 5.75%; in assay [4] it was 44.4%; in assay [5], 25.4%; in assay [6], 7.95%.

With `NCCN1CCOCC1`, the growth inhibition is 7.95% in assay [1]; -3% in assay [2]; -11.9% in assay [3]; 3.45% in assay [4]; -5.25% in assay [5]; 7.8% in assay [6].

With `CCOC(=O)Cc1csc(N=Nc2c(O)[nH]c3ccccc23)n1`, the growth inhibition in assay [1] is -2.55%; in assay [2] it was -12.8%; in assay [3], 10.6%; in assay [4], 7.9%; in assay [5] it was 5.85%; in assay [6] it was 17.6%.

For `Cc1cc(=O)n2c(n1)Nc1ccccc1C2`, the growth inhibition in assay [1] was 22.5%; in assay [2], -26%; in assay [3], 2.75%; in assay [4] it was 1.65%; in assay [5] it was 46.4%; in assay [6], 6.8%.

`COC(=O)C(S)(NC(C)=O)C(C)C` (centres undefined): the growth inhibition is 0.2% in assay [1]; -10.5% in assay [2]; -1.25% in assay [3]; -30.4% in assay [4]; -18.8% in assay [5]; 16.1% in assay [6].

As for `Cc1ccc(C(=O)c2ccc(C)cc2)cc1`, the growth inhibition in assay [1] is -2.55%; in assay [2], -4.45%; in assay [3], 13%; in assay [4], -3.7%; in assay [5] it was 6.3%; in assay [6] it was 15.1%.

As to `CC(CN1CCCC1)(Oc1ccccc1)C(=O)c1ccccc1` (centres undefined), the growth inhibition in assay [1] is 16.6%; in assay [2], -0.45%; in assay [3], 15.1%; in assay [4], 7.8%; in assay [5] it was 10.1%; in assay [6] it was 2.45%.

Regarding `O=C(OC1COC(n2c(=O)oc3ccc(Cl)cc32)C(OC(=O)c2ccccc2)C1OC(=O)c1ccccc1)c1ccccc1` (centres undefined), the growth inhibition in assay [1] is 8%; in assay [2], 2.5%; in assay [3] it was 6.8%; in assay [4] it was -13.2%; in assay [5], -1.1%; in assay [6] it was 10.7%.

In the case of `CCc1cn(O)c(C)cc1=N`, the growth inhibition in assay [1] was 25.3%; in assay [2] it was 11.1%; in assay [3] it was 6.15%; in assay [4] it was 5.8%; in assay [5], 12%; in assay [6], 21.1%.

As to `C[Si](C)(OCCS(=O)(=O)O)C1(Cc2cccc3ccccc23)S(=O)(=O)OCCOS1(=O)=O`, the growth inhibition in assay [1] is 13.6%; in assay [2], -9.55%; in assay [3], 2.6%; in assay [4], 18.1%; in assay [5], 13.1%; in assay [6], 17.2%.

For `C=CCSc1ncnc2nc[nH]c12`, the growth inhibition was 7.9% in assay [1]; -1.3% in assay [2]; 1.55% in assay [3]; -3.15% in assay [4]; -0.45% in assay [5]; 9.1% in assay [6].

Regarding `CN(C)c1ccc(N=Nc2cc3c4ccccc4ccc3c3ccccc23)cc1`, the growth inhibition is 15.1% in assay [1]; -10.2% in assay [2]; 23.1% in assay [3]; 1.6% in assay [4]; 9.45% in assay [5]; 23.3% in assay [6].

Consider `CCCCCCCCCCCCCCCCCC/C(CC)=N/Nc1ccc([N+](=O)[O-])cc1[N+](=O)[O-]`, for which the growth inhibition in assay [1] is -21.1%; in assay [2] it was 3.7%; in assay [3], -12.2%; in assay [4], -25.1%; in assay [5], 11.2%; in assay [6] it was 5.55%.

As for `CCOC(=O)CCC(NC(=O)c1ccc(Nc2nc3ccccc3nc2-c2cccs2)cc1)C(=O)OCC` (centres undefined), the growth inhibition in assay [1] is 7.1%; in assay [2], 4.3%; in assay [3], 20.1%; in assay [4], 14.8%; in assay [5], 9.2%; in assay [6], -34.7%.

Regarding `O=C(c1ccncc1)c1c(Cc2ccccc2)ccc2ccccc12`, the growth inhibition in assay [1] was -0.3%; in assay [2] it was -0.65%; in assay [3], -9.25%; in assay [4] it was -4%; in assay [5] it was 5.45%; in assay [6] it was -1.35%.

For the compound `CN(C)/C=N/NC(=O)c1ccccc1N`, the growth inhibition in assay [1] was -15%; in assay [2], -15.7%; in assay [3] it was -6.75%; in assay [4] it was -11.6%; in assay [5], 2.15%; in assay [6], 0.55%.

With `CN(C)CCNC(=O)c1ccc(C(=O)NCCN(C)C)c2c(C(=O)NCCN(C)C)ccc(C(=O)NCCN(C)C)c12`, the growth inhibition in assay [1] was 19.1%; in assay [2] it was 41.3%; in assay [3], 37.2%; in assay [4] it was 54.7%; in assay [6], 8.5%.
